# Assay outcomes as filed in PubChem BioAssay.
# BaF3 parental – reduces parental Ba/F3 cell viability, JAK2V617F counter-screen; CellTiter-Glo ATP luminescence; inhibition, % at 5.6 µM; actives 1.1% (n = 220,000); AID 1486;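 active = inhibition above a per-campaign cutoff, the mean inhibition of all tested compounds plus 3 SD, cut at about 27% in these data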;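 note: 0% = DMSO wells and 100% = JAK Inhibitor I control wells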
# aSyn 5UTR inh – MLPCN primary screen, SNCA 5' untranslated region | inhibition, % (tested at 7.5 µM) | actives 0.82% (n = 300,000) | alpha-synuclein 5'UTR reporter, inhibitor activity | AID 1813; in the data active = inhibition above about 60%;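 note: H4 neuroglioblastoma cells stably carrying SNCA 5'UTR luciferase fusion; 0% = DMSO wells and 100% = positive control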
# IEC-6 cytotox – kills IEC-6 intestinal cells in KLF5 counter-screen | IEC-6 cytotoxicity, luminescence viability | inhibition, % at 5 µM | actives 0.78% (n = 290,000) | AID 1825;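 note: 0% = plate median of test compound wells and 100% = cytotoxic reference compound wells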
# KLF5 inh – inhibitors of KLF5 expression; DLD-1 KLF5 promoter-luciferase reporter, luminescence; actives 0.23% (n = 290,000); inhibition, % at 5 µM;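 active = inhibition above a per-plate limit of that plate's mean compound inhibition plus 3 SD, cut at about 60% in these data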;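 note: 0% = DMSO wells and 100% = LY294002 at 200 µM; higher means less KLF5 promoter-driven luciferase light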
# APP transl inh – APP translation inhibition; SH-SY5Y APP 5'UTR-luciferase reporter, luminescence; inhibition, % at 2 µM; actives 0.82% (n = 190,000); AID 1285;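 active = inhibition above a set limit, derived from the sample mean plus 3 SD, cut at about 45% in these data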
# Ba/F3 V617F tox – loss of viability in JAK2V617F-driven Ba/F3 cells; Ba/F3 EpoR-JAK2V617F viability, ATP luminescence; inhibition, % at 5.6 µM; actives 1.1% (n = 220,000); AID 1446;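 active = inhibition above the campaign mean plus 3 SD over all tested compounds, cut at about 24% in these data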;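 note: cytokine-independent growth of Ba/F3 cells driven by EpoR plus mutant JAK2; 0% = DMSO-treated cells and 100% = JAK inhibitor I control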
# IEC-6 tox confirm – confirmation of cytotoxic compounds in rat IEC-6 intestinal epithelial cells. shares compounds with IEC-6 cytotox. IEC-6 rat intestinal epithelial viability, luminescence. inhibition, % at 5 µM. actives 63% (n = 1,900);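 note: 0% = vehicle and 100% = reference cytotoxic drug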
# * = called active by the depositor; nt = no result given. Shown are actives, neighbours in structure and some others; about 2.2% of the full set was active somewhere. Cut-off read from the data, not from the text of the source, unless noted: active = inhibition above about 22%; inactive = the rest.
SMILES,BaF3 parental,aSyn 5UTR inh,IEC-6 cytotox,KLF5 inh,APP transl inh,Ba/F3 V617F tox,IEC-6 tox confirm
Cc1cc(C)c(NC(=O)COC(=O)C2=COCCO2)c(Cl)c1,nt,-2,nt,nt,nt,nt,nt
COc1ccc([N+](=O)[O-])cc1NC(=O)c1ccc(C)o1,3,1,-3,-38,-8,-1,nt
CCCCN(CCCC)Cc1ccc(C(=O)NNC(=O)Nc2ccc(F)cc2)o1,1,13,-8,-17,-22,1,nt
Cc1ccc(C(=O)C(C)OC(=O)Cc2n[nH]c(=O)c3ccccc23)cc1 (stereo unspecified),nt,-1,nt,nt,nt,nt,nt
COc1ccc(/C=C(/NC(=O)c2ccco2)C(=O)N2CCc3ccccc32)cc1OC,-1,25,-1,-17,nt,5,nt
Cc1ccccc1NC(=S)Nc1cccc2cnccc12,6,23,44*,6,-11,2,-1
CC(C)CN(C(=O)COc1ccc(C(C)(C)C)cc1)C1CCS(=O)(=O)C1 (stereo unspecified),nt,-13,nt,nt,nt,nt,nt
CCOc1ccc(S(=O)(=O)Nc2cc(SCC(=O)O)c(O)c3ccccc23)cc1,nt,48,49*,-14,nt,nt,1
COc1cccc(N=Nc2ccc(O)c3ncccc23)c1,nt,44,30*,27,nt,nt,11
CC12CCC(=O)N1C(C(=O)Nc1cccc(F)c1)CS2 (stereo unspecified),nt,-8,-3,-10,nt,nt,nt
Cc1[nH]n(-c2ccccc2)c(=O)c1/C=N/NC(=O)c1ccccc1F,nt,29,30*,-44,nt,nt,16
CC(C)C[C@H](N)c1nnc(SCC(=O)Nc2ccc(Br)cc2)o1,nt,-7,2,-10,nt,nt,nt
CC(C)(C)c1ccc(Cn2c(=O)cnc3ccccc32)cc1,nt,-37,24*,19,nt,nt,8
O=C(Nc1ccc2c(c1)OCCO2)c1cc(F)c(F)cc1Cl,nt,-195,-2,-104,nt,nt,nt
Cc1[nH]nc(Nc2ccc(Br)cc2)c1[N+](=O)[O-],5,-164,35*,-137,nt,1,18
Cc1cccc(-c2nc(CS(=O)CC(=O)N3CC(C)CC(C)C3)c(C)o2)c1 (stereo unspecified),nt,-1,-3,2,nt,nt,nt
Oc1ccc(-c2csc(NCc3ccco3)n2)cc1,4,-177,0,-41,-24,0,nt
Cc1cc(C)n(-c2nc3ccccc3c(=O)n2OCC(=O)OCc2ccccc2)n1,4,62*,58*,8,51*,-1,30*
O=S(=O)(c1ccc(Br)s1)N1CCN(c2ccc(F)cc2)CC1,nt,-8,-1,4,nt,nt,nt
O=S(=O)(NCc1ccccn1)c1ccc(Cl)s1,3,3,-6,-7,-14,2,nt
Clc1cccc(Cl)c1/C=N/Nc1c(Cl)cncc1Cl,61*,-30,58*,9,nt,79*,54*
CN(C)CCCNC(=O)c1ccccn1,1,11,2,7,-3,-4,nt
Cc1ccc(N/N=C(\Cc2nc3ccccc3[nH]2)c2ccccc2)cc1,19,nt,55*,5,92*,14,61*
COc1ccc(NC(=O)C(=O)NCCN2CCN(C(=O)c3ccco3)CC2)cc1,9,3,4,2,1,3,nt
O=C1CCNc2ccc(-c3ccccc3)cc21,2,-42,1,0,-30,1,nt
SMILES,BaF3 parental,aSyn 5UTR inh,IEC-6 cytotox,KLF5 inh,APP transl inh,Ba/F3 V617F tox,IEC-6 tox confirm
C=CCOc1c(Cl)cc(CNc2ccc(C)c(Cl)c2)cc1OC,77*,85*,50*,50,91*,77*,51*
O=C(CCS(=O)(=O)c1ccc(F)cc1)N1CCOCC1,nt,-40,-2,-43,nt,nt,nt
O=C(COc1ccccc1-c1ccccc1)N/N=C/c1ccccn1,-2,-2,1,-5,13,-2,nt
C/C(CC(=O)Nc1ccccn1)=N\NC(=O)c1ccccc1,3,-58,4,-16,-10,2,nt
Cc1ccc(-n2nc3ccc(NC(=S)NC(=O)/C=C/c4ccco4)cc3n2)cc1,-1,-96,-3,-57,-18,-4,nt
c1ccc2nc3c(nc2c1)c1ccccc1n3CCN1CCOCC1,77*,-80,23*,-111,-13,84*,10
Cc1ccc2[nH]c(C(=O)N/N=C/c3ccc([N+](=O)[O-])cc3)c(C)c2c1,nt,-63,34*,32,nt,nt,26*
CC(=O)Nc1ccc(S(=O)(=O)N2CCCc3ccccc32)cc1,20,-12,40*,4,-11,22,42*
CC(Cc1ccccc1)Nc1ncnc2c1ncn2C1OC(CO)C(O)C1O (stereo unspecified),nt,-23,nt,nt,nt,nt,nt
COCCOC(=O)c1[nH]c2c(c1C)C(=O)CC(c1ccc(N(C)C)cc1)C2 (stereo unspecified),2,-45,0,-61,-27,-4,nt
Nc1nn(-c2ccccc2)c(N)c1N=Nc1ccccc1,64*,-106,34*,-115,-3,64*,40*
CC1CCN(C(=O)CSc2nnc(CNC(=O)c3ccc(S(=O)(=O)N(C)C)cc3)o2)CC1,nt,-1,-2,0,nt,nt,nt
CC(C)OC(=O)c1ccccc1C(=O)c1ccc(N)c([N+](=O)[O-])c1,3,4,-2,0,7,-3,nt
COC(=O)c1[nH]c2c(c1C)C(=O)CC(c1cccs1)C2 (stereo unspecified),82*,85*,84*,45,95*,79*,50*
Cc1ccc(-n2c(=O)[nH]c3ncccc3c2=O)cc1,6,-6,5,0,-8,2,nt
C/C(=N\NC(=O)c1ccc(F)cc1)c1ccccn1,nt,-93,32*,38,nt,nt,98*
CCO[C@@H]1OC(C(=O)NCc2nc3ccccc3[nH]2)=C[C@H](C2CC2)[C@H]1CCCO,34*,-119,42*,38,2,2,6
CC(C)Cn1cnc2c(=O)oc3ccccc3c21,1,-5,-7,-18,3,-1,nt
CCOc1ccc2nc(COC(=O)c3ccncc3)c(C(=O)c3ccccc3)[n+]([O-])c2c1,1,-60,-2,-27,nt,-4,nt
Cc1cccc(NNC(=O)C(=O)NNc2cccc(C)c2)c1,-1,-7,34*,34,nt,-1,-14
Cc1ccccc1NC(=O)c1nc(S(C)(=O)=O)ncc1Cl,nt,6,40*,4,nt,nt,15
O=C(Nc1cccnc1)c1ccc([N+](=O)[O-])o1,nt,-202,76*,-11,nt,nt,2
CC1=Nc2cc(C(=O)NCC3CCCO3)ccc2Sc2ccc(C)cc21 (stereo unspecified),nt,44,79*,61,nt,nt,53*
COc1ccccc1CNC(=O)CN(Cc1ccc(Cl)cc1)S(C)(=O)=O,5,-8,5,23,0,22,nt
C=C(C)COc1ccc(-c2[nH]ncc2-c2ccc(OC)c(OC)c2)c(O)c1,66*,-13,62*,51,91*,81*,57*
COC(=O)COc1ccc(/C=N/NC(=O)CN(c2ccccc2OC)S(=O)(=O)c2ccccc2)cc1,nt,20,49*,-12,nt,nt,-8
O=C1[C@@H]2Cc3c([nH]c4ccccc34)C(c3ccccc3)N2C(=O)CN1C1CC1 (stereo partly specified),nt,18,-11,0,nt,nt,nt
